Measured values from article PMC8384837, “Expanding the binding specificity for RNA recognition by a PUF domain”.

Experiments:
Test in all cases: yeast three-hybrid, YBZ-1, SC-Leu-His + 0.5 mM 3-AT, 4 days
Details in all cases: tags: N-Gal4 AD-HA kept; label: inside an RPR1-promoter hybrid RNA with tandem MS2 sites; ssRNA
PUM1 PUF domain R7-KRE = PUM1 PUF domain R7-KRE (Homo sapiens, UniProt Q14671 828-1176, S1079K;N1080R)
Procedure, shortened: (§1)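 The interaction score is the logarithmic change in variant frequency from input to selection. It uses log2, with a pseudocount of 1 for absent variants, and frequencies came from PCR-amplified, Illumina-sequenced repeat regions. The libraries were Pumilio-1 PUF domains randomized at the three base-contacting residues per repeat, co-expressed with matching RNA elements in strain YBZ-1 (LexA–MS2 coat fusion, HIS3 reporter). Plating lasted four days on SC-Leu (input) or SC-Leu-His + 0.5 mM 3-AT (selection).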

PUM1 PUF domain R8-RWA = PUM1 PUF domain R8-RWA (Homo sapiens, UniProt Q14671 828-1176, N1122R;Y1123W;Q1126A)
Procedure, shortened: as §1

PUM1 PUF domain R8-KYR = PUM1 PUF domain R8-KYR (Homo sapiens, UniProt Q14671 828-1176, N1122K;Q1126R)
Procedure, shortened: as §1

PUM1 PUF domain R5-YRR = PUM1 PUF domain R5-YRR (Homo sapiens, UniProt Q14671 828-1176, C1007Y;Q1011R)
Procedure, shortened: as §1

PUM1 PUF domain R5-RYL = PUM1 PUF domain R5-RYL (Homo sapiens, UniProt Q14671 828-1176, C1007R;R1008Y;Q1011L)
Procedure, shortened: as §1

PUM1 PUF domain R7-AVR = PUM1 PUF domain R7-AVR (Homo sapiens, UniProt Q14671 828-1176, S1079A;N1080V;E1083R)
Procedure, shortened: as §1

PUM1 PUF domain R6-IYC = target: T1, PUM1 PUF domain R6-IYC (Homo sapiens, UniProt Q14671 828-1176, N1043I;Q1047C)
T1 sequence: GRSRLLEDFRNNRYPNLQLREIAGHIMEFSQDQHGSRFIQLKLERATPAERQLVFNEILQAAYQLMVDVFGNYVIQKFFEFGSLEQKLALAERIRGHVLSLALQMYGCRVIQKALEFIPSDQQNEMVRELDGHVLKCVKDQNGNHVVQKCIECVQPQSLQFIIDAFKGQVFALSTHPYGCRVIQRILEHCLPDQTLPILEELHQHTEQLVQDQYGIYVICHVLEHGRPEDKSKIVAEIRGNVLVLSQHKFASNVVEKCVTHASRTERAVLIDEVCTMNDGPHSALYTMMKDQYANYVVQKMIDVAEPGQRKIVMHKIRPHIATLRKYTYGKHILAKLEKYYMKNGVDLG
Procedure, shortened: as §1

PUM1 PUF domain R4-RVY = PUM1 PUF domain R4-RVY (Homo sapiens, UniProt Q14671 828-1176, N971R;H972V;Q975Y)
Procedure, shortened: as §1

PUM1 PUF domain R5-FRN = PUM1 PUF domain R5-FRN (Homo sapiens, UniProt Q14671 828-1176, C1007F;Q1011N)
Procedure, shortened: as §1

PUM1 PUF domain R3-APS = PUM1 PUF domain R3-APS (Homo sapiens, UniProt Q14671 828-1176, C935A;R936P;Q939S)
Procedure, shortened: as §1

GGCUAGAACUAGUGGAUCCCCCGGCGCCCGGCGGCUCGAGCCCGGGUAAGUCUAAAUAGUCUGCAUGCCGCCGGGCGCCAUGCCUGCAGGUCGACUCUAGAAAACAUG
binding signal (PUM1 PUF domain R7-KRE): 4.01 log2 enrichment (interaction score)

GGCUAGAACUAGUGGAUCCCCCGGCGCCCGGCGGCUCGAGCCCGGGUAAGCGUAAAUAGUCUGCAUGCCGCCGGGCGCCAUGCCUGCAGGUCGACUCUAGAAAACAUG
binding signal (PUM1 PUF domain R8-RWA): 4.94 log2 enrichment (interaction score)
binding signal (PUM1 PUF domain R8-KYR): 6.62 log2 enrichment (interaction score)

GGCUAGAACUAGUGGAUCCCCCGGCGCCCGGCGGCUCGAGCCCGGGUAAGUGUUAAUAGUCUGCAUGCCGCCGGGCGCCAUGCCUGCAGGUCGACUCUAGAAAACAUG
binding signal (PUM1 PUF domain R5-YRR): 1.61 log2 enrichment (interaction score)

GGCUAGAACUAGUGGAUCCCCCGGCGCCCGGCGGCUCGAGCCCGGGUAAGUGUGAAUAGUCUGCAUGCCGCCGGGCGCCAUGCCUGCAGGUCGACUCUAGAAAACAUG
binding signal (PUM1 PUF domain R5-RYL): 3.39 log2 enrichment (interaction score)

GGCUAGAACUAGUGGAUCCCCCGGCGCCCGGCGGCUCGAGCCCGGGUAAGUUUAAAUAGUCUGCAUGCCGCCGGGCGCCAUGCCUGCAGGUCGACUCUAGAAAACAUG
binding signal (PUM1 PUF domain R7-AVR): 3.46 log2 enrichment (interaction score)
binding signal (PUM1 PUF domain R7-KRE): 3.62 log2 enrichment (interaction score)

GGCUAGAACUAGUGGAUCCCCCGGCGCCCGGCGGCUCGAGCCCGGGUAAGUGUAAAUAGUCUGCAUGCCGCCGGGCGCCAUGCCUGCAGGUCGACUCUAGAAAACAUG
binding signal (PUM1 PUF domain R6-IYC): 3.57 log2 enrichment (interaction score)
binding signal (PUM1 PUF domain R4-RVY): 5.94 log2 enrichment (interaction score)
binding signal (PUM1 PUF domain R8-RWA): 4.01 log2 enrichment (interaction score)
binding signal (PUM1 PUF domain R5-FRN): 1.74 log2 enrichment (interaction score)
binding signal (PUM1 PUF domain R5-YRR): 1.76 log2 enrichment (interaction score)
binding signal (PUM1 PUF domain R3-APS): 3.64 log2 enrichment (interaction score)

GGCUAGAACUAGUGGAUCCCCCGGCGCCCGGCGGCUCGAGCCCGGGUAAGUGUCAAUAGUCUGCAUGCCGCCGGGCGCCAUGCCUGCAGGUCGACUCUAGAAAACAUG
binding signal (PUM1 PUF domain R5-FRN): 2.94 log2 enrichment (interaction score)
binding signal (PUM1 PUF domain R5-YRR): 3.31 log2 enrichment (interaction score)
binding signal (PUM1 PUF domain R5-RYL): 2.69 log2 enrichment (interaction score)
